# Compounds without any hit were thinned out: in the full panel of roughly 83,000, 20% have a hit.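 96-well plates, one dose, 48 hours. Percent growth reported; active if below 10.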 Activity calls are given as the source filed them.
# Tested on: OVCAR-4 ovarian
# Assay: NCI-60 one-dose screen, 48 h (100 = growth as untreated, 0 = no growth, -100 = all killed)
# Conditions: 10 µM unless noted
# Experimental: Growth inhibition of the OVCAR-4 human tumor cell line is measured as a screen for anti-cancer activity. Cells are grown in 96 well plates and exposed to the test compound for 48 hours. Compounds are tested at a single concentration, which is 10^-5 M for most compounds. The reported endpoint is percent growth (GI% or GIPRCNT), where numbers from 0 - 100% represent growth inhibition, and numbers from -100% - 0 represent cell death. For example, a value of 40 represents 60% growth inhibition. A value of 0 means no net growth occurred over the course of the experiment. A value of -40 indicates 40% of cells at the beginning of the experiment died by the end of the experiment. A value of -100 means all cells are dead at the end of the experiment.
# NCI-60 Human Tumor Cell Lines Screen was performed using the standard one-dose NCI protocol, which is described in more detail at https://dtp.cancer.gov/discovery_development/nci-60/default.htm.
# Compounds with GIPRCNT values below 10 were considered active. Activity score was based on GIPRCNT using the following formula: […]
# Score is 0 for GIPRCNT values of 100 or above, 50 for GIPRCNT values of 0, and 100 for GIPRCNT values of -100.
row,Compound,growth
1,CCOc1cccc(/C(N)=N/C(N)=N/c2nc3ccccc3s2)c1,95.1% (inactive)
2,Brc1cccc(-c2cc(-c3cnc4c(c3)OCCO4)n[nH]2)c1,82.5% (inactive)
3,COc1ccc(CC(C)=C(c2ccc(OCCN3CCCC3)cc2)c2ccc(OCCN3CCCC3)cc2)cc1,-86.9% (active)
4,NS(=O)(=O)c1ccc(Nc2nc(Nc3ccccc3)nc(N3N=C(c4ccc(Cl)cc4)CC3c3ccc(Cl)cc3)n2)cc1 (stereo not given),49.5% (inactive)
5,CC(=O)/C(N=Nc1ccc2oc(=O)ccc2c1)=C(\C)O,50% (inactive)
6,CN1CCN(Cc2ccc(NC(=O)c3cncc(C#Cc4cnc5ccc(OCC6COC6)nn45)c3)cc2C(F)(F)F)CC1,-69.9% (active)
7,CN1CCN(Cc2ccc(/C=N/Nc3ccnc4cc(Cl)ccc34)cc2)CC1,83% (inactive)
8,CCNC(=O)Oc1ccc(/C(=C(/C)c2ccc(Cl)cc2)c2ccc(OCCN3CCCCCC3)cc2)cc1,43.4% (inactive)
9,O=C(/C=C/c1cccc(F)c1)c1cccc(OCCCOc2cccc(C(=O)/C=C/c3cccc(F)c3)c2)c1,75.3% (inactive)
10,N#Cc1c(-c2cccs2)cc(-c2cnccn2)nc1SCC(=O)N/N=C/c1cccs1,72.1% (inactive)
11,Cc1ccc(C(=O)CSc2nc3ccccc3c(=O)n2C)cc1,52.4% (inactive)
12,Cc1csc(/N=C(N)/N=C(\N)c2cccs2)n1,105% (inactive)
13,Cc1[nH]c(C(=O)Nc2ccccc2OCc2cccc(C(=O)NC3CCNC3)c2)c(Cl)c1Cl (stereo not given),68.3% (inactive)
14,CN1CCN(c2ccc(Nc3nc(NCCCNS(=O)(=O)c4ccccc4)c4sccc4n3)cc2)CC1,56.5% (inactive)
15,CCCCN1C(=O)/C(=c2\sc3n(c2=O)C2C(NN=3)N(CC)C(=O)N2CC)c2cccc(C)c21 (stereo not given),53.8% (inactive)
16,CC(C)(C)c1cc(NC(=O)Nc2ccc(-c3cn4c5c(sc4n3)CCc3cn(CCCN4CCCCC4)cc3-5)cc2)no1,-78.4% (active)
17,CC(C)(C)OC(=O)Nc1ccc(-c2cccc(Oc3ccc4nnc(Cl)n4n3)c2)cc1,63.7% (inactive)
18,C#C[C@]1(O)CC[C@H]2[C@@H]3CC=C4c5sc(NCc6ccccc6)nc5CC[C@]4(C)[C@H]3CC[C@@]21C,73.6% (inactive)
19,CC(=O)OCCCCN1C=C/C(=C\C(=O)n2ccc3ccccc32)c2ccccc21,85.5% (inactive)
20,CN1CCN(Cc2ccc(NC(=O)c3cncc(C#Cc4cnc(N)nc4)c3)cc2C(F)(F)F)CC1,45.1% (inactive)

row,Compound,growth
1,NC(=O)c1ncn2c(=O)n(CCF)nnc12,58% (inactive)
2,Cc1ccccc1N1CCN(C2=C(Cl)C(=O)c3ncccc3C2=O)CC1,59% (inactive)
3,O=C(CCCCCCNC(=O)C(O)(O)C(F)(F)F)Nc1ncc(-c2ccccc2)s1,18.9% (inactive)
4,CC(C)Sc1nc(-c2ccccc2)c(C#N)c(N2CCOCC2)n1,2.36% (active)
5,CCOC(=O)c1cccnc1Nc1ccc(NC(=O)Nc2ccc(Cl)c(C(F)(F)F)c2)cc1,42.8% (inactive)
6,O=C(Nc1ccc(N2CCOCC2)cc1)Nc1ccc2c(ccn2C(=O)c2cccc(F)c2)c1,82.6% (inactive)
7,CCc1cc(O)ccc1Nc1cc(-c2ccc(-n3cccn3)cc2)[nH]n1,49% (inactive)
8,CCOC(=O)c1ccc(NC2=CC(=O)C(C)=C(C)C2=O)cc1,-63% (active)
9,O=C1Nc2cc(Cl)ccc2/C1=C\c1ccc(OCc2ccccc2)cc1,96.3% (inactive)
10,O=C1[C@H]2Cc3c([nH]c4ccccc34)[C@H](c3ccc(Br)cc3)N2C(=O)CN1C1CCN(CC2CCCCC2)CC1,82.7% (inactive)
11,Clc1ccc2c(N/N=C/c3c[nH]c4ccccc34)ccnc2c1,-61.2% (active)
12,C=CCSC1=NC2C(N(CC)C(=O)N2CC)N1/N=C/C=C/c1ccccc1OC (stereo not given),79.9% (inactive)
13,Cc1ccc2c(n1)C(=O)C(Cl)=C(Nc1ccc(C(=O)OC(C)(C)C)cc1)C2=O,42.7% [9.25 µM] (inactive)
14,Cn1c2nc3ccccc3c-2cc2ccccc21,50% (inactive)
15,COC(=O)N1CCN(CCNCc2ccc(NC(=O)c3ccc(C)c(C#Cc4cnc5cccnn45)c3)cc2C(F)(F)F)CC1,31.1% (inactive)
16,CCCCCN1C(=O)/C(=c2\sc3n(c2=O)C2C(NN=3)N(CC)C(=O)N2CC)c2cccc(C)c21 (stereo not given),52.1% (inactive)
17,CC(C)NC(=O)c1cc(-c2ccc(NC(=O)Nc3ccc(F)c(C(F)(F)F)c3)cc2)nc2cccnc12,92.3% (inactive)
18,O=C1C(SCc2ccccc2)=C(Cl)CN1c1ccccc1,103% (inactive)
19,NCCNC(=O)c1cccc(COc2ccccc2NC(=O)c2cc(Br)c(Br)[nH]2)c1,103% (inactive)
20,Cc1c(C(=O)/C=C/c2ccc(Cl)cc2)nnn1-c1ccc2oc(=O)ccc2c1,105% (inactive)

# Source: PubChem BioAssay (NCI)
